Data published in PubChem BioAssay (Tox21).
Results filed as inconclusive are left out. Activity calls are given as the source filed them. Unless noted, calls follow the shape of the dose curve; as a rule, active = well fitted curve in the direction sought with a large enough effect in the repeat runs; inconclusive = weak or mixed curves; inactive = no such curve, though single readings can be large; an effect the other way counts as inactive or inconclusive.

How the values were obtained:
[1] = qHTS assay to identify aromatase inhibitors - cell viability counter screen (AID 743084);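 also: cells stimulated with testosterone during compound exposure; nearly all actives have a fitted effect of over 55% in size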
[2] = target: Aryl hydrocarbon receptor (Homo sapiens) (UniProt P35869); experiment: qHTS assay to identify small molecule that activate the aryl hydrocarbon receptor (AhR) signaling pathway (AID 743085); also: nearly all actives have a fitted effect of over 15% in size; also: potency is read from the fitted curve at half-maximal effect;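 as to activation: HG2L7.5c1 human HepG2 liver cells with stably integrated DRE-driven firefly reporter; series mostly up to about 70 µM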
Outline: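 Stably transfected human liver carcinoma cells (HG2L7.5c1; 20 DRE-firefly luciferase) were incubated 5 h, dosed, and kept 24 h at 37C. Agonism was scored from increased luciferase luminescence.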

[3] = qHTS assay to identify small molecule that activate the aryl hydrocarbon receptor (AhR) signaling pathway - cell viability counter screen (AID 743086);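 also: HepG2 liver cells carrying the AhR DRE luciferase reporter; series mostly up to about 70 µM; nearly all actives have a fitted effect of over 45% in size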
Outline: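 HepG2-AhR-luc (HG2L7.5c1) cells, 4000/well, treated 24 h at 37 C with compound; viability measured as CellTiter-Fluor fluorescence after 30 min in the same wells as the luciferase read.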

[4] = target: Peroxisome proliferator-activated receptor gamma (Homo sapiens) (UniProt P37231); experiment: qHTS assay to identify small molecule agonists of the peroxisome proliferator-activated receptor gamma (PPARg) signaling pathway (AID 743094; active = well fitted activation curve with a large enough effect in the signal ratio in the repeat runs, not every such curve was filed as active; the % refers to the signal ratio)
Outline: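 Cells from the PPARg UAS-bla HEK293H line are plated and incubated 5 h at 37C. Compounds in DMSO are pinned in and left 17 h at 37C. LiveBLAzer B/G substrate is then added for 1 h at room temperature before fluorescence is measured.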

[5] = target: Peroxisome proliferator-activated receptor gamma (Homo sapiens) (UniProt P37231); experiment: qHTS assay to identify small molecule antagonists of the peroxisome proliferator-activated receptor gamma (PPARg) signaling pathway (AID 743191; calls by dose curve; also: series mostly up to about 63 µM; nearly all actives have a fitted effect of over 30% in size)
Outline: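 GeneBLAzer PPARg UAS-bla HEK293H cells, 5 h post-plating, exposed to compounds 17 h at 37C. LiveBLAzer B/G FRET substrate added for 1 h at room temperature; beta-lactamase reporter read by fluorescence intensity.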

[6] = qHTS assay to identify small molecule antagonists of the peroxisome proliferator-activated receptor gamma (PPARg) signaling pathway - cell viability counter screen (AID 743194); also: nearly all actives have a fitted effect of over 55% in size
Outline: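 Cytotoxicity counter screen in PPARg-bla HEK293H cells, same wells as reporter assay. Compounds plus 50 nM rosiglitazone (final) for 17 h at 37 C, then viability read by CellTiter-Glo luminescence.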

[7] = qHTS assay for small molecule agonists of the antioxidant response element (ARE) signaling pathway - cell viability counter screen (AID 743203; calls by dose curve; also: nearly all actives have a fitted effect of over 55% in size)
Outline: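 Cytotoxicity was tested in parallel with the ARE reporter screen. ARE-bla HepG2 cells were exposed to compounds for 16 hrs, and viability was taken from CellTiter-Glo luminescence.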

[8] = qHTS assay for small molecule activators of the heat shock response signaling pathway - cell viability counter screen (AID 743209); also: nearly all actives have a fitted effect of over 50% in size
Outline: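 Cytotoxicity counter screen run in parallel with the HSE beta-lactamase reporter, using the same wells. HeLa HSE-bla cells received compound for 5 h at 37 C; ATP-based CellTiter-Glo luminescence was measured after 30 min at room temperature.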

[9] = qHTS assay for small molecule activators of the heat shock response signaling pathway (AID 743210; active = well fitted activation curve with a large enough effect in the signal ratio in the repeat runs, with a control signal flat, not every such curve was filed as active; the % refers to the signal ratio;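 also: HeLa cells with beta-lactamase reporter driven by heat shock elements; series mostly up to about 63 µM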)
Outline: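 Beta-lactamase reporter read-out: FRET substrate fluorescence after 2.5 h at RT, following 5 h compound treatment at 37 C of HeLa cells carrying HSE-driven bla reporter; quantitative HTS format.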

[10] = target: Peroxisome proliferator-activated receptor delta (Homo sapiens) (UniProt Q03181); experiment: qHTS assay to identify small molecule agonists of the peroxisome proliferator-activated receptor delta (PPARd) signaling pathway (AID 743212; calls by dose curve)
Outline: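 Read-out: beta-lactamase FRET fluorescence after 2 h room-temperature incubation with LiveBLAzer B/G substrate. Cells were HEK293H carrying a UAS-bla reporter for PPARd, treated at 37 C with DMSO-dissolved compounds.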

[11] = qHTS assay to identify small molecule antagonists of the peroxisome proliferator-activated receptor delta (PPARd) signaling pathway - cell viability counter screen (AID 743213); also: nearly all actives have a fitted effect of over 50% in size
Outline: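 Viability counter-screen, qHTS format: PPARd-bla HEK293H, L165041 300 nM final, 17 h compound exposure at 37 C, CellTiter-Glo luminescence after 30 min RT.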

[12] = qHTS assay to identify small molecule agonists of the farnesoid-X-receptor (FXR) signaling pathway - cell viability counter screen (AID 743218); also: nearly all actives have a fitted effect of over 45% in size
Outline: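 Cells were seeded, left 5 h at 37 C and 5% CO2, then dosed with compound in DMSO for 16 h. After the beta-lactamase FRET read, CellTiter-Glo was added and luminescence measured 30 min later.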

[13] = qHTS assay to identify small molecule antagonists of the farnesoid-X-receptor (FXR) signaling pathway - cell viability counter screen (AID 743221; active = well fitted cell-killing curve with a large enough effect in the repeat runs, not every such curve was filed as active; also: nearly all actives have a fitted effect of over 50% in size)
Outline: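 Here viability was scored by luminescence after CellTiter-Glo addition to wells already read for beta-lactamase. Prior treatment: compound plus CDCA (50 uM final), 16 h, 37 C, HEK 293T FXR-bla cells.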

[14] = target: Vitamin D3 receptor (Homo sapiens) (UniProt P11473); experiment: qHTS assay to identify small molecule agonists of the vitamin D receptor (VDR) signaling pathway (AID 743222; calls by dose curve)
Outline: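 Cells carrying a VDR-driven beta-lactamase reporter are seeded at 2,000 per well and rested 4 h. Compounds in DMSO are added for 16 h at 37C, and FRET substrate fluorescence is measured after 2 h at room temperature.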

[15] = qHTS assay to identify small molecule agonists of the peroxisome proliferator-activated receptor delta (PPARd) signaling pathway - cell viability counter screen (AID 743211); also: nearly all actives have a fitted effect of over 55% in size
Outline: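 In the same wells used for beta-lactamase reporter measurement, cytotoxicity is scored by CellTiter-Glo. HEK293H PPARd-bla cells receive compound for 17 h at 37C following a 5 h settling period.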

[16] = target: Peroxisome proliferator-activated receptor delta (Homo sapiens) (UniProt Q03181); experiment: qHTS assay to identify small molecule antagonists of the peroxisome proliferator-activated receptor delta (PPARd) signaling pathway (AID 743215; active = well fitted inhibition curve with a large enough effect in the signal ratio in the repeat runs, not every such curve was filed as active; the % refers to the signal ratio;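 also: cells stimulated with agonist L165041 at 300 nM final during compound exposure; series mostly up to about 62 µM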)
Outline: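 Cells: HEK293H with a UAS-driven beta-lactamase reporter responsive to PPARd. Compounds were co-added with L165041 (300 nM, final) and incubated 17 h at 37 C before a 2 h room-temperature FRET substrate step and fluorescence reading.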

[17] = target: Bile acid receptor (Homo sapiens) (UniProt Q96RI1); experiment: qHTS assay to identify small molecule antagonists of the farnesoid-X-receptor (FXR) signaling pathway (AID 743217; active = well fitted inhibition curve with a large enough effect in the signal ratio in the repeat runs, not every such curve was filed as active; the % refers to the signal ratio)
Outline: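 Cells carrying a UAS-driven beta-lactamase reporter (GeneBLAzer FXR-UAS-bla HEK 293T) were plated and rested 5 h at 37 °C. Compounds in DMSO were added alongside chenodeoxycholic acid agonist at 50 uM final and left 16 h at 37 °C before FRET substrate readout.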

[18] = target: Bile acid receptor (Homo sapiens) (UniProt Q96RI1); experiment: qHTS assay to identify small molecule agonists of the farnesoid-X-receptor (FXR) signaling pathway (AID 743220; active = well fitted activation curve with a large enough effect in the signal ratio in the repeat runs, not every such curve was filed as active; the % refers to the signal ratio)
Outline: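 FXR-UAS-bla HEK 293T cells carrying a UAS-driven beta-lactamase reporter were plated for 5 h at 37C/5% CO2, then exposed to DMSO-dissolved Tox21 10K compounds for 16 h at 37C. A LiveBLAzer B/G FRET substrate was loaded for 2 h at room temperature before fluorescence reading.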

[19] = target: Vitamin D3 receptor (Homo sapiens) (UniProt P11473); experiment: qHTS assay to identify small molecule antagonists of the vitamin D receptor (VDR) signaling pathway (AID 743223; active = well fitted inhibition curve with a large enough effect in the signal ratio in the repeat runs, not every such curve was filed as active; the % refers to the signal ratio)
Outline: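 Inhibition of agonist-driven VDR signalling is scored in VDR-bla cells: 3 nM final 1alpha,25-dihydroxyvitamin D3 plus compound, 16 h at 37C, then beta-lactamase detection by FRET substrate fluorescence after 2 h.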

[20] = qHTS assay for small molecule agonists of the antioxidant response element (ARE) signaling pathway (AID 743202; active = well fitted activation curve with a large enough effect in the signal ratio in the repeat runs, not every such curve was filed as active; the % refers to the signal ratio; also: potency is read from the fitted curve at half-maximal effect)
Outline: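 HepG2 ARE-bla reporter line, 2,000 cells/well; 5 h preincubation 37 C/5% CO2; compound (DMSO) 16 h 37 C; B/G FRET substrate 2 h RT; fluorescence intensity.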

Measured: Potency

Aryl hydrocarbon receptor (Homo sapiens), sequence (P35869 whole entry, looked up): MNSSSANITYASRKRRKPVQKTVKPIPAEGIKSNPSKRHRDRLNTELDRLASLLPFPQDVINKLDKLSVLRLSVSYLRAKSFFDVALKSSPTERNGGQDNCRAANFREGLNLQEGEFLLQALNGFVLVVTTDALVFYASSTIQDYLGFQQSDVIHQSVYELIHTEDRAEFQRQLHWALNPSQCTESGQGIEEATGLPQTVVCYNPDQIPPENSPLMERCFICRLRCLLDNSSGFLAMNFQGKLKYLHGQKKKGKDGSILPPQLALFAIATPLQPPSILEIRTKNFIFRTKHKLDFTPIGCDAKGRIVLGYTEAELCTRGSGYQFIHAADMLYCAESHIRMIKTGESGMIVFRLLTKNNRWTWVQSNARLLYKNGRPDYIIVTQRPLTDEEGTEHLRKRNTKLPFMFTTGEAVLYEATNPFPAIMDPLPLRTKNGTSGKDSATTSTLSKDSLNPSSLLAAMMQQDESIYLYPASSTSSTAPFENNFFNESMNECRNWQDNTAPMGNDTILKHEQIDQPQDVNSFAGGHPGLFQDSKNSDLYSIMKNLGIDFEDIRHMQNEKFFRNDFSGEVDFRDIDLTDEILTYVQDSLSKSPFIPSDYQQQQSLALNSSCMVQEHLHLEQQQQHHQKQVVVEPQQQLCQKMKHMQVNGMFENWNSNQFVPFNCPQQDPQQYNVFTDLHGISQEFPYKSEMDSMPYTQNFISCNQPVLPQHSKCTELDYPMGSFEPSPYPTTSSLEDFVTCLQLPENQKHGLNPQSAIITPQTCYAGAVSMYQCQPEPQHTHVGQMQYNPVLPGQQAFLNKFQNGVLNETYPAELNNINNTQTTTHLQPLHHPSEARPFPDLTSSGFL
Bile acid receptor (Homo sapiens), sequence (Q96RI1 whole entry, looked up): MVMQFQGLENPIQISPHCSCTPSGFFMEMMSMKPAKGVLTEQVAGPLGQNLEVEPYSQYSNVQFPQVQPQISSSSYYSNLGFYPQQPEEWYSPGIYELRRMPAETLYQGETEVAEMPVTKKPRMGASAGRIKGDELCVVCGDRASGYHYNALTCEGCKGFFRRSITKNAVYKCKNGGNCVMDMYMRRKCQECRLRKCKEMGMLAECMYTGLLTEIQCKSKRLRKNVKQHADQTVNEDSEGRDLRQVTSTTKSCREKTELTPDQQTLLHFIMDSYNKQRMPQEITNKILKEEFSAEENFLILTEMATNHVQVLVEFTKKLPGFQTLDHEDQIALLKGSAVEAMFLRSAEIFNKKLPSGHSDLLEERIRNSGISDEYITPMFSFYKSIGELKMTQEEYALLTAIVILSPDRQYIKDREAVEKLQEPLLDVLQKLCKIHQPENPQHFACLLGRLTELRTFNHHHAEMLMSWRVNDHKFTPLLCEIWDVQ
Peroxisome proliferator-activated receptor delta (Homo sapiens), sequence (Q03181 whole entry, looked up): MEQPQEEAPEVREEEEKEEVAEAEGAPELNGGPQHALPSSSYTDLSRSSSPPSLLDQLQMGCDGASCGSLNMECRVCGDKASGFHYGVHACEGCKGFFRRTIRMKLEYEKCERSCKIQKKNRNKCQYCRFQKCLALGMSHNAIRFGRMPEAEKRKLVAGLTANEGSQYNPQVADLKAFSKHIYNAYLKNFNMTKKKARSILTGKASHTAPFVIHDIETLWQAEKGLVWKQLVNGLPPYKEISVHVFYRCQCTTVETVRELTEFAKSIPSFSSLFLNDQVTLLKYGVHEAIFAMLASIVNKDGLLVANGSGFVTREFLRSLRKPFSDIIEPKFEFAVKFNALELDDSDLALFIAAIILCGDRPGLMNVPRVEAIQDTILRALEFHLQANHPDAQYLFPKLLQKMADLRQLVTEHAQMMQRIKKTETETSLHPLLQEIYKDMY
Vitamin D3 receptor (Homo sapiens), sequence (P11473 whole entry, looked up): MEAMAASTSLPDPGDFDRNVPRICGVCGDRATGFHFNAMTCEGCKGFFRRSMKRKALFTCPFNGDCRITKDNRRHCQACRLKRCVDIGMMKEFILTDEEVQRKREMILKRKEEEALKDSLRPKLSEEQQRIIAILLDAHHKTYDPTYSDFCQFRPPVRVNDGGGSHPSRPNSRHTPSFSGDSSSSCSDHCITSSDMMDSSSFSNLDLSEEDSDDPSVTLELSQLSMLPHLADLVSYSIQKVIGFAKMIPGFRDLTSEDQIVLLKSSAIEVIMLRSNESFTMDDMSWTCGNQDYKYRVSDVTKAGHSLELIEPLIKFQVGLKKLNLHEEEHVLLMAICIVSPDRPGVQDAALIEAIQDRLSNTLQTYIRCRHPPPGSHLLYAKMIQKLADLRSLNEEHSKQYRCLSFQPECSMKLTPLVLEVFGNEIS
Peroxisome proliferator-activated receptor gamma (Homo sapiens), sequence (P37231 whole entry, looked up): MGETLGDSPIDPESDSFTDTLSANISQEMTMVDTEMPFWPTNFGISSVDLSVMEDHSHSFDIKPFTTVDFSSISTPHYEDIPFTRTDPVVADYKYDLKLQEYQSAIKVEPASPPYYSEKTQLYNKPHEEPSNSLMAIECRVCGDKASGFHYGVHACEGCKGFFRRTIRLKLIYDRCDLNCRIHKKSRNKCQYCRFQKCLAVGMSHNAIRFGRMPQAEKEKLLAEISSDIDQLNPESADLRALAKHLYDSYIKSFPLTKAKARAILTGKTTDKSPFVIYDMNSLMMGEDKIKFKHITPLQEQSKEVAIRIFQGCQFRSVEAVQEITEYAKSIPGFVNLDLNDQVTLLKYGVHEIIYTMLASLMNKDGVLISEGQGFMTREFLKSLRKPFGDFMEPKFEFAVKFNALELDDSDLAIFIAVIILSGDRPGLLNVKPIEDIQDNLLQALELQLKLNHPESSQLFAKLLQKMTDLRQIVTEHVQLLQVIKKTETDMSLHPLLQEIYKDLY

OCCN(CCO)c1cccc(Cl)c1
not listed: [15] | [16] | [17] | [18] | [19] | [20]
inactive: all other assays above

CC(CN)CC(C)(C)CCN (centres undefined)
not listed: [20]
inactive: all other assays above

Cc1cc(C(C)(C)C)c(O)c(C)c1CC1=NCCN1
inactive: [1] | [2] | [3] | [4] | [5] | [6] | [7] | [8] | [9] | [10] | [12]

O=S(=O)(O)c1cc(O)c2ccc(Nc3ccccc3)cc2c1
not listed: [6] | [10] | [16] | [17] | [18]
inactive: all other assays above

O=C(Nc1ccc(Cl)c(Cl)c1)C1CC1
active: [2] 29.8 µM | [20] 15 µM
not listed: [6] | [14] | [17] | [18]
inactive: all other assays above

C=COCCOCCOCCOC=C
not listed: [9] | [10] | [17] | [18]
inactive: all other assays above

Cc1cccc(C)c1NC(=O)c1ccccc1C(=O)O
not listed: [7] | [10] | [13] | [16] | [17] | [18]
inactive: all other assays above

CC(C)C(=O)OCCc1ccccc1
not listed: [6] | [11]
inactive: all other assays above

COc1ccc(OC)c(Cl)c1
not listed: [13] | [14] | [17] | [18] | [19] | [20]
inactive: all other assays above

CC(=O)c1ccc2c(c1)Cc1ccccc1-2
active: [2] 54.5 µM | [20] 7.7 µM
not listed: [10] | [15] | [17] | [19]
inactive: all other assays above

OC[C@H](Cc1cccc(O)c1)[C@H](CO)Cc1cccc(O)c1
not listed: [10] | [20]
inactive: all other assays above

O=C(O)CCSSCCC(=O)O
not listed: [6] | [13]
inactive: all other assays above

CN(C)CCOCCO
not listed: [6] | [11] | [14] | [17] | [19]
inactive: all other assays above

O=C(OCc1ccccc1)C(=O)OCc1ccccc1
not listed: [9] | [10] | [15] | [17] | [18] | [20]
inactive: all other assays above

CC(C)CCCC(C)(C)O
not listed: [7] | [9] | [15] | [17] | [18]
inactive: all other assays above

CN(C)c1ccc(C=O)cc1
not listed: [13] | [19] | [20]
inactive: all other assays above

C=CCCCCCCCCCCCC
not listed: [20]
inactive: all other assays above

C=C(C)C(=O)OCCOP(=O)(O)OCCOC(=O)C(=C)C
not listed: [6] | [10] | [11] | [17] | [19]
inactive: all other assays above
